# The source made the active and inactive calls.
# How the values were obtained:
# [1] = optical density shifts of acrAB sulA E. coli – strain DRC41, OD650, 48 h, E. coli filamentation inducer project, primary screen (AID 1152); conditions: higher = more signal, called active from +8 up or from −8 down;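 further: E. coli MC1000 strain DRC41 lacking acrAB efflux pump and sulA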
# [2] = probe aLefty1 binding on compound microarray – biochemical, small-molecule microarray, 635/667 nm fluorescence, primary screen (AID 1153); conditions: higher = more signal;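 further: score merges spot fluorescence with signal-to-noise ratio from the scanned slide images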
# [3] = plasmodial surface anion channel blockers, osmotic lysis – cell-based, P. falciparum Indochina, OD700, 1 h, primary screen (AID 1154); conditions: P. falciparum Indochina infected RBC osmotic lysis, higher = more signal, called active from +8 up or from −8 down
# [4] = plasmodial surface anion channel blockers, osmotic lysis – cell-based, P. falciparum Indochina, OD700, 2 h, primary screen (AID 1155);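 further: lysis reports solute entry through the parasite surface anion channel PSAC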; conditions: P. falciparum Indochina infected erythrocytes, higher = more signal, called active from +8 up or from −8 down
# [5] = changes in parasitized red cell lysis, either direction – P. falciparum Indochina, OD700, 3 h, PSAC antagonist project, primary screen (AID 1156); conditions: P. falciparum-infected erythrocytes, osmotic lysis, higher = more signal, called active from +8 up or from −8 down
# [6] = plasmodial surface anion channel blockers, osmotic lysis – cell-based, P. falciparum Indochina, OD700, 18 h, primary screen (AID 1157); conditions: P. falciparum Indochina infected erythrocytes, osmotic lysis OD700, 18 h; higher = more signal, called active from +8 up or from −8 down
# [7] = S6 kinase pathway phospho-S6 level changes – cell-based, A549, cytoblot, luminescence, serum-stimulated, primary screen (AID 1158); conditions: 5 h, higher = more signal;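 further: serum-stimulated A549 lung adenocarcinoma cells; signal is phosphorylated S6 detected by cytoblot immunostaining with HRP secondary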
# [8] = biological target: NADPH oxidase 2 (Homo sapiens) (UniProt P04839); test: compounds shifting NOX2 Amplex Red fluorescence – cell-based, HEK293-NOX2, PMA-stimulated, NOX inhibitor project, primary screen (AID 1159); conditions: 45 min, higher = more signal, called active from +8 up or from −8 down; further: test concentration not given here
# [9] = biological target: NADPH oxidase 4 (Homo sapiens) (UniProt Q9NPH5); test: compounds shifting NOX4 Amplex Red fluorescence – cell-based, HEK293-NOX4, tetracycline-induced, NOX inhibitor project, primary screen (AID 1160); conditions: HEK293-NOX4, Amplex Red H2O2 fluorescence, 45 min; higher = more signal, called active from +8 up or from −8 down
# [10] = biological target: NADPH oxidase 5 (Homo sapiens) (UniProt Q96PH1); test: compounds shifting NOX5 Amplex Red fluorescence – cell-based, HEK293-NOX5, NOX inhibitor project, primary screen (AID 1161); conditions: HEK293-NOX5, ionomycin, 45 min, higher = more signal
# [11] = compound effects on lung adenocarcinoma cell viability – A549, calcein-AM fluorescence, 48 h, basal, profiling panel (AID 1162); conditions: higher = more signal; further: test concentration not given here
# [12] = compound effects on differentiated 3T3-L1 adipocyte viability – cell-based, 3T3-L1 adipocytes, calcein-AM fluorescence, 48 h, basal, profiling panel (AID 1163); conditions: 3T3-L1 adipocytes viability, higher = more signal; further: test concentration not given here
# [13] = compound effects on hepatocellular carcinoma cell viability – HepG2, calcein-AM fluorescence, 48 h, basal, profiling panel (AID 1164); conditions: higher = more signal; further: test concentration not given here
# [14] = compound effects on multiple myeloma cell viability – MM1S, calcein-AM fluorescence, 48 h, basal, profiling panel (AID 1165); conditions: higher = more signal; further: test concentration not given here
# [15] = calcein-AM signal in unstimulated myeloma cells – cell-based, calcein-AM fluorescence, 48 h, PK04 Diversity Set, profiling panel (AID 1166); conditions: RPMI8226 myeloma viability, higher = more signal;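 further: cells grown under basal conditions without added stimulus; test concentration not given here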
# [16] = JC-1 mitochondrial signal, unstimulated HepG2 cells – cell-based, JC-1 fluorescence, 24 h, 100 nL compound, profiling panel (AID 1167); conditions: HepG2 mitochondrial potential, higher = more signal; further: test concentration not given here
# [17] = JC-1 mitochondrial signal, unstimulated adipocytes – cell-based, JC-1 fluorescence, 3T3-L1 adipocytes, 24 h, 100 nL compound, profiling panel (AID 1168); conditions: JC-1 mitochondrial fluorescence, higher = more signal, called active from +8 up or from −8 down; further: test concentration not given here
# [18] = JC-1 mitochondrial signal, unstimulated myeloma cells – cell-based, JC-1 fluorescence, RPMI8226, 24 h, 100 nL compound, profiling panel (AID 1169); conditions: JC-1 mitochondrial potential fluorescence, higher = more signal; further: test concentration not given here
# [19] = JC-1 mitochondrial signal, unstimulated MM1S myeloma – cell-based, JC-1 fluorescence, 24 h, 100 nL compound, profiling panel (AID 1170); conditions: MM1S mitochondrial potential, higher = more signal; further: test concentration not given here
# [20] = resazurin metabolic signal in A549 cells – cell-based, resazurin fluorescence, 24 h, PK04 Diversity Set, profiling panel (AID 1171); conditions: A549 viability, higher = more signal, called active from +8 up or from −8 down; further: test concentration not given here
# Sequence of NADPH oxidase 4 (Homo sapiens) (Q9NPH5 whole entry, looked up): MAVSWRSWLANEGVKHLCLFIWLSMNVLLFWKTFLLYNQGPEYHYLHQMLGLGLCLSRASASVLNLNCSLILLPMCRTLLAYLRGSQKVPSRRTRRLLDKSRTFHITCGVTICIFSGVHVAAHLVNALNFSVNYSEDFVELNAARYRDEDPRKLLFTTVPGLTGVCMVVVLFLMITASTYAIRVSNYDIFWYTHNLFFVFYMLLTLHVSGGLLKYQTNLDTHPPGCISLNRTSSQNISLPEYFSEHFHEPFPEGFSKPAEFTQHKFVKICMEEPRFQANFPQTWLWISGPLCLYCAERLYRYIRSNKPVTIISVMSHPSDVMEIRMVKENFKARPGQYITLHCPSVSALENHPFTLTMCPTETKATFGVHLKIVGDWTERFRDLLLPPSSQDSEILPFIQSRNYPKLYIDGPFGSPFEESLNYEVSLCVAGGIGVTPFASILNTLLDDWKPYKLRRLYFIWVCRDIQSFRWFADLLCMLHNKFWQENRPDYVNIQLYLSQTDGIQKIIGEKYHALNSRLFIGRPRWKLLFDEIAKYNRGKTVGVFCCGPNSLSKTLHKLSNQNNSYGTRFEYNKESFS
# Sequence of NADPH oxidase 2 (Homo sapiens) (P04839 whole entry, looked up): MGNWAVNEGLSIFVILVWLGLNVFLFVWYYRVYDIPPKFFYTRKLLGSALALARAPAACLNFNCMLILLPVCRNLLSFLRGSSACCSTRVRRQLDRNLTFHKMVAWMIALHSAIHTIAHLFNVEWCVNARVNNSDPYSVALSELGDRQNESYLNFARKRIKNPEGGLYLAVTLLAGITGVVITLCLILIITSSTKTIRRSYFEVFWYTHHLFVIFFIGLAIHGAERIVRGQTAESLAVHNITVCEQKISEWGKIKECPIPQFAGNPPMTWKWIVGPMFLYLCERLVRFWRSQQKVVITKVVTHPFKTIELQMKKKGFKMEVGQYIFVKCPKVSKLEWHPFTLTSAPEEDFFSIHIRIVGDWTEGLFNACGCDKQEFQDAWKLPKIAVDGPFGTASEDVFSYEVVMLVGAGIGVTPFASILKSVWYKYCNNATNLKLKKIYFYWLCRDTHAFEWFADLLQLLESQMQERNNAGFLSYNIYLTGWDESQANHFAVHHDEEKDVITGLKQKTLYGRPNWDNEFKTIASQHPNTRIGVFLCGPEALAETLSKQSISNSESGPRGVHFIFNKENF
# Sequence of NADPH oxidase 5 (Homo sapiens) (Q96PH1 whole entry, looked up): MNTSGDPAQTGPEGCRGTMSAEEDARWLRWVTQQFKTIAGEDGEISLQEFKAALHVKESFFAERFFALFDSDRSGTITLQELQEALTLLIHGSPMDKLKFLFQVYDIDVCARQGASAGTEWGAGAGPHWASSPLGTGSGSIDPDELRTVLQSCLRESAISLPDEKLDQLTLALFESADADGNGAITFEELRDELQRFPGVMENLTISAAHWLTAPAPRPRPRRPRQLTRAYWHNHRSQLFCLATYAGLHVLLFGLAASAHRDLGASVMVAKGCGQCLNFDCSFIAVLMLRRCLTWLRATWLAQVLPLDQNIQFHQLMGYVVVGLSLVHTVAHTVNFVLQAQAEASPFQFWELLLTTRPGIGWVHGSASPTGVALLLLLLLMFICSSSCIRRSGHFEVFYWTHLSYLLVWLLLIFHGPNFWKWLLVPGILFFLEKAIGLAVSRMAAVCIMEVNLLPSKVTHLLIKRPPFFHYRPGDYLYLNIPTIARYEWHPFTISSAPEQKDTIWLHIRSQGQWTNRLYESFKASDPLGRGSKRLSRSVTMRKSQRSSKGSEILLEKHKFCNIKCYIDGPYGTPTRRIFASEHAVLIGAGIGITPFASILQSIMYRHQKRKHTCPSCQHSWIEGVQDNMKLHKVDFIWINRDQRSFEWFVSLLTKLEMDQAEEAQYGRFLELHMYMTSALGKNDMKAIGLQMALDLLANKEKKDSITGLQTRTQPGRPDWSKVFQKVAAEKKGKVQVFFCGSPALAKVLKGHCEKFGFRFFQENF
SMILES,z-score [1],composite z-score [2],z-score [3],z-score [4],z-score [5],z-score [6],z-score [7],z-score [8],z-score [9],z-score [10],z-score [11],z-score [12],z-score [13],z-score [14],z-score [15],z-score [16],z-score [17],z-score [18],z-score [19],z-score [20]
CO[C@@H]1C=CCC(=O)N[C@@H](C)C(=O)OC[C@@H](OC)[C@H](C)C=CCC(=O)OC[C@H]1C,0.0083 (inactive),-0.149,-0.0896 (inactive),0.233 (inactive),0.442 (inactive),0.205 (inactive),0.15,-0.27 (inactive),0.0964 (inactive),-0.367,0.234,0.374,0.0804,0.316,0.389,0.589,-0.848 (inactive),0.674,0.704,0.474 (inactive)
CCOC(=O)[C@H](CC(C)C)NC(=O)CCC1CC(OC(=O)NCc2ccc3c(c2)OCO3)CC2(CCCC(COC(=O)NCCOc3ccccc3)O2)O1 (stereo not given in full),-0.832 (inactive),0.0882,0.339 (inactive),-0.35 (inactive),-0.118 (inactive),-0.193 (inactive),0.128,1.02 (inactive),-1.63 (inactive),-0.0957,-0.253,-0.36,-1.78,-2.19,-1.43,-1.66,0.278 (inactive),-0.879,-0.0386,0.494 (inactive)
CC(C)=CCCC(C)=CCON=C1C[C@@H](O)[C@@H](O)[C@@H]2[C@@H]3C(=O)N([C@@H](C)c4ccccc4)C(=O)[C@@H]3CC[C@@H]12,-0.0368 (inactive),0.0794,0.336 (inactive),-0.168 (inactive),-0.291 (inactive),0.183 (inactive),-0.814,0.311 (inactive),-0.0815 (inactive),-0.919,-0.412,0.934,-0.341,0.176,-0.249,-0.781,-0.598 (inactive),0.0813,0.114,-0.21 (inactive)
COC(=O)[C@@H]1CC[C@H](C)[C@@H](c2ccc(Br)cc2)N1C(=O)C(F)(F)F,-0.643 (inactive),-0.103,1.08 (inactive),-0.0008 (inactive),0.266 (inactive),0.2 (inactive),-0.56,0.301 (inactive),0.467 (inactive),0.18,-0.0701,-0.0882,-0.434,-1.24,0.468,0.399,0.0984 (inactive),0.508,0.554,0.839 (inactive)
Cc1cc(C)c(-c2cc([C@H](C)ON=C[C@@H](C)[C@H](OCc3ccccc3)C(C)C)on2)c(C)c1,-0.3 (inactive),-0.0501,0.859 (inactive),0.541 (inactive),-0.831 (inactive),0.195 (inactive),-0.408,-0.467 (inactive),-0.299 (inactive),-0.45,0.66,-0.0328,0.163,0.682,-0.234,3.57,-0.508 (inactive),-0.149,-0.143,-0.0597 (inactive)
CC(=O)OC[C@H]1O[C@@H](ON=C(C)CCC(=O)OC[C@H]2O[C@H](C#Cc3ccccc3)C=C[C@@H]2Oc2ccc(C)cc2)[C@H](OC(C)=O)[C@@H](OC(C)=O)[C@@H]1OC(C)=O,-0.446 (inactive),-0.265,2.56 (inactive),1.11 (inactive),0.63 (inactive),0.612 (inactive),-0.635,1.04 (inactive),1.2 (inactive),1.38,0.16,0.57,-0.325,0.0628,-0.062,0.632,-1.55 (inactive),0.393,0.69,0.221 (inactive)
C[C@H]1CC[C@H]2C(=O)OC(COc3ccc(C(C)(C)C)cc3)CN2[C@@H]1c1ccc(Br)cc1 (stereo not given in full),0.786 (inactive),-0.103,1.39 (inactive),0.0974 (inactive),-1.24 (inactive),0.0011 (inactive),0.0307,0.426 (inactive),0.317 (inactive),0.671,2.19,0.193,0.349,0.793,0.253,0.745,-0.414 (inactive),0.566,0.855,0.479 (inactive)
O=C1CCCC=C1C(O)c1ccc([N+](=O)[O-])cc1 (stereo not given),0.134 (inactive),-0.217,-0.487 (inactive),-0.347 (inactive),-0.324 (inactive),-0.342 (inactive),0.317,1.42 (inactive),0.262 (inactive),-0.56,-0.419,-0.388,-0.0678,-0.629,0.372,-0.614,-0.0489 (inactive),0.566,0.502,-0.258 (inactive)

# Source: PubChem BioAssay
